Results reported in the supplement of paper PMC12494721.
Where a name gives a salt, the structure may show the parent alone.

Legend:
Settings in all cases: incubation time: 27 h, anaerobic, 37 °C;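 for the amine columns active = adjusted P below 0.05 in both replicates with a change the same way and a mean fold change under 0.8 or over 1.25; inactive = the rest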
[1] = test system: Clostridium sporogenes DSM 1664; test: growth (OD595) fold change vs plate DMSO controls (fold change (ratio)); higher = more growth
Summary of the method: (§1)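 The reported measure is growth: the fold change against the median of DMSO controls on the plate. Absorbance at 595 nm from anaerobic 96-well mGAM cultures grown for 27 h at 37 °C was blank-subtracted, corrected for background with 20 µM compound solutions in water, and converted to OD with a calibration factor of 5. Fold changes above 1.5 appear as NA, and values are the mean of 2 biological replicates.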

Escherichia coli IAI1 [2] = test: as above
Summary of the method: as §1

[3] = test system: Klebsiella aerogenes DSM 30053; test: as above
Summary of the method: as §1

[4] = test system: Ruminococcus gnavus DSM 108212; test: as above
Summary of the method: as §1

[5] = test system: Klebsiella aerogenes DSM 30053; test: fold change of Histamine concentration vs plate DMSO controls (fold change (ratio)); higher = more amine produced, active = hit call of the paper (significant change in both replicates, either direction)
Summary of the method: (§2)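 Amine values are fold changes relative to DMSO-only wells on the same plate. They derive from 27 h, 37 °C anaerobic mGAM cultures of four gut bacterial strains in 80 µL wells, dosed at 20 µM final, or 50 µM final for sweeteners. Extraction of the whole culture, LC–triple-quadrupole MS in dynamic MRM mode, external calibration curves and within-batch drift correction were used, with 2 biological replicates averaged.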

[6] = test system: Clostridium sporogenes DSM 1664; test: fold change of Tryptamine concentration vs plate DMSO controls (fold change (ratio)); higher = more amine produced, active = hit call of the paper (significant change in both replicates, either direction)
Summary of the method: as §2

[7] = test system: Ruminococcus gnavus DSM 108212; test: as above
Summary of the method: as §2

Escherichia coli IAI1 [8] = test: fold change of Putrescine concentration vs plate DMSO controls (fold change (ratio)); higher = more amine produced, active = hit call of the paper (significant change in both replicates, either direction)
Summary of the method: as §2

[9] = test system: Klebsiella aerogenes DSM 30053; test: as above
Summary of the method: as §2

Escherichia coli IAI1 [10] = test: fold change of Cadaverine concentration vs plate DMSO controls (fold change (ratio)); higher = more amine produced, active = hit call of the paper (significant change in both replicates, either direction)
Summary of the method: as §2

[11] = test system: Klebsiella aerogenes DSM 30053; test: as above
Summary of the method: as §2

[12] = test system: Ruminococcus gnavus DSM 108212; test: fold change of 2-Phenylethylamine concentration vs plate DMSO controls (fold change (ratio)); higher = more amine produced, active = hit call of the paper (significant change in both replicates, either direction)
Summary of the method: as §2

Structure (SMILES) | growth [1] | growth (Escherichia coli IAI1 [2]) | growth [3] | growth [4] | fold change of Histamine concentration [5] | fold change of Tryptamine concentration [6] | fold change of Tryptamine concentration [7] | fold change of Putrescine concentration (Escherichia coli IAI1 [8]) | fold change of Putrescine concentration [9] | fold change of Cadaverine concentration (Escherichia coli IAI1 [10]) | fold change of Cadaverine concentration [11] | fold change of 2-Phenylethylamine concentration [12]
CCN(CC)C(=O)C1(c2ccccc2)CC1CN (stereo unspecified) [Milnacipran hydrochloride] (20 µM) | 1 | 1.02 | 1.03 | 1.16 | 0.968 (inactive) | 1.11 (inactive) | 1.09 (inactive) | 0.94 (inactive) | 0.958 (inactive) | 0.895 (inactive) | 1.04 (inactive) | 1.12 (inactive)
CCCC(CCC)C(=O)O[C@H]1C[C@H]2CC[C@@H](C1)[N+]2(C)C [Anisotropine Methylbromide] (20 µM) | 1.04 | 1.07 | 0.99 | 1.01 | 0.986 (inactive) | 1.06 (inactive) | 1.04 (inactive) | 1.03 (inactive) | 0.962 (inactive) | 0.948 (inactive) | 0.99 (inactive) | 1.06 (inactive)
CC(=O)Oc1c(C)cccc1C(=O)O [Cresopirine] (20 µM) | 1.04 | 0.974 | 1.03 | 0.935 | 0.972 (inactive) | 1.06 (inactive) | 0.962 (inactive) | 0.977 (inactive) | 1.02 (inactive) | 0.998 (inactive) | 1.01 (inactive) | 0.945 (inactive)
Oc1c(Cl)cc(Cl)c(Cl)c1Cc1c(O)c(Cl)cc(Cl)c1Cl (20 µM) | 0 | 0.939 | 1.02 | 0 | 1.06 (inactive) | 0.00872 (active) | 0.0717 (active) | 1.06 (inactive) | 1.01 (inactive) | 1.37 (active) | 1.02 (inactive) | 0.0513 (active)
CN(C)CCC(c1ccc(Br)cc1)c1ccccn1 (stereo unspecified) [Brompheniramine maleate] (20 µM) | 0.959 | 1.17 | 1.07 | 1.17 | 0.891 (inactive) | 1.2 (inactive) | 1.1 (inactive) | 0.981 (inactive) | 0.943 (inactive) | 1.2 (inactive) | 1.03 (inactive) | 1.14 (inactive)
COc1cc([S+](C)[O-])ccc1-c1nc2cccnc2[nH]1 (stereo unspecified) [Sulmazole] (20 µM) | 0.885 | 0.999 | 0.98 | 1.1 | 0.922 (inactive) | 0.944 (inactive) | 1.19 (inactive) | 0.951 (inactive) | 0.952 (inactive) | 1.02 (inactive) | 1.05 (inactive) | 1.38 (inactive)
CO[C@H]1C[C@H](O[C@H]2[C@H](C)[C@@H](O[C@@H]3O[C@H](C)C[C@H](N(C)C)[C@H]3OC(C)=O)[C@@H](C)C[C@@]3(CO3)C(=O)[C@H](C)[C@@H](OC(C)=O)[C@@H](C)[C@@H](C)OC(=O)[C@@H]2C)O[C@@H](C)[C@@H]1OC(C)=O [Troleandomycin] (20 µM) | 0.0017 | 0.966 | 1.03 | 0.456 | 0.976 (inactive) | 0.0831 (active) | 0.676 (active) | 1.01 (inactive) | 0.987 (inactive) | 1 (inactive) | 1.01 (inactive) | 0.769 (active)
Clc1ccc2nsnc2c1NC1=NCCN1 [Tizanidine hydrochloride] (20 µM) | 0.00885 | 1.01 | 1.15 | 0.103 | 0.919 (inactive) | 0.0144 (active) | 0.0877 (active) | 0.984 (inactive) | 0.995 (inactive) | 0.983 (inactive) | 1.02 (inactive) | 0.0862 (active)
CC(C)[C@H](N)C(=O)OCC(CO)OCn1cnc2c(=O)nc(N)[nH]c21 (stereo partly specified) [Valganciclovir hydrochloride] (20 µM) | 1.1 | 0.991 | 1.03 | 0.987 | 0.998 (inactive) | 0.983 (inactive) | 0.964 (inactive) | 1.01 (inactive) | 1.01 (inactive) | 1.01 (inactive) | 1.01 (inactive) | 0.926 (inactive)
CNCCCN1c2ccccc2CCc2ccccc21 [Desipramine hydrochloride] (20 µM) | 0.96 | 1.09 | 0.971 | 1.12 | 1.06 (inactive) | 0.982 (inactive) | 0.946 (inactive) | 1.01 (inactive) | 1.01 (inactive) | 1.56 (inactive) | 0.987 (inactive) | 0.934 (inactive)
CCN(CC)C(=S)SSC(=S)N(CC)CC [Disulfiram] (20 µM) | 1.03 | 0.988 | 0.991 | 1.38 | 1.06 (inactive) | 0.992 (inactive) | 1 (inactive) | 1.09 (inactive) | 1.03 (inactive) | 0.969 (inactive) | 1 (inactive) | 0.955 (inactive)
O=C(O)CNC(=O)C(CS)Cc1ccccc1 (stereo unspecified) [Thiorphan] (20 µM) | 1.06 | 1.02 | 1.05 | 0.855 | 0.964 (inactive) | 1.22 (inactive) | 1.04 (inactive) | 0.969 (inactive) | 0.983 (inactive) | 0.956 (inactive) | 1.02 (inactive) | 1.02 (inactive)
CC1(C)S[C@@H]2[C@H](NC(=O)C(c3ccccc3)S(=O)(=O)O)C(=O)N2[C@H]1C(=O)O (stereo partly specified) [Sulbenicillin sodium salt] (20 µM) | 0 | 0.378 | 0.634 | 0 | 1.18 (inactive) | 0.0125 (active) | 0.086 (active) | 1.84 (inactive) | 0.969 (inactive) | 1.87 (active) | 1.08 (inactive) | 0.0641 (active)
c1ccc2c(CC3=NCCN3)cccc2c1 [Naphazoline hydrochloride] (20 µM) | 0.845 | 0.633 | 0.644 | 0.57 | 1.01 (inactive) | 1.01 (inactive) | 1.01 (inactive) | 0.978 (inactive) | 1 (inactive) | 0.96 (inactive) | 1 (inactive) | 0.994 (inactive)
CC(C)NCC(O)c1ccc(NS(C)(=O)=O)cc1 (stereo unspecified) [Sotalol hydrochloride] (20 µM) | 0.907 | 0.97 | 1.2 | 1.01 | 0.907 (inactive) | 1.03 (inactive) | 1.18 (inactive) | 0.935 (inactive) | 1.06 (inactive) | 1.08 (inactive) | 1.12 (inactive) | 1.36 (inactive)
COCCCC/C(=N\OCCN)c1ccc(C(F)(F)F)cc1 [Fluvoxamine maleate] (20 µM) | 1.2 | 0.976 | 0.994 | 0.962 | 0.985 (inactive) | 1.03 (inactive) | 0.982 (inactive) | 1.02 (inactive) | 0.987 (inactive) | 0.985 (inactive) | 0.997 (inactive) | 1.02 (inactive)
Cc1ccc(Nc2c(F)cccc2Cl)c(CC(=O)O)c1 [Lumiracoxib] (20 µM) | 0.867 | 0.984 | 1.1 | 1.08 | 0.88 (inactive) | 0.956 (inactive) | 0.971 (inactive) | 1.02 (inactive) | 1.02 (inactive) | 1.02 (inactive) | 1.03 (inactive) | 0.994 (inactive)
Nc1ccc(S(=O)(=O)Nc2ncccn2)cc1 [Sulfadiazine] (20 µM) | 0.978 | 0.939 | 1.06 | 0.958 | 0.966 (inactive) | 0.955 (inactive) | 0.997 (inactive) | 0.976 (inactive) | 1 (inactive) | 1.03 (inactive) | 1.01 (inactive) | 1.02 (inactive)
C[C@H](CCC(=O)O)[C@H]1CC[C@H]2[C@@H]3[C@H](O)C[C@@H]4C[C@H](O)CC[C@]4(C)[C@H]3CC[C@]12C [Chenodiol] (20 µM) | 1.06 | 0.995 | 1.02 | 1.01 | 1 (inactive) | 1.03 (inactive) | 1.03 (inactive) | 1 (inactive) | 0.999 (inactive) | 1.04 (inactive) | 1.02 (inactive) | 0.994 (inactive)
Nc1nc(NC2CC2)c2ncn([C@H]3C=C[C@@H](CO)C3)c2n1 [Abacavir sulfate] (20 µM) | 1.25 | 1.05 | 1.02 | 1.02 | 1.04 (inactive) | 0.969 (inactive) | 0.953 (inactive) | 1.03 (inactive) | 1.04 (inactive) | 0.969 (inactive) | 0.992 (inactive) | 0.935 (inactive)
NC(=O)[C@@H]1CCCN1C(=O)[C@H](Cc1c[nH]cn1)NC(=O)[C@@H]1CCC(=O)N1 [Thyrotropin-Releasing Hormone] (20 µM) | 0.956 | 0.979 | 1.02 | 0.996 | 0.966 (inactive) | 0.998 (inactive) | 1 (inactive) | 1.02 (inactive) | 1 (inactive) | 0.999 (inactive) | 1 (inactive) | 0.998 (inactive)
Nc1ccc(O)c(C(=O)O)c1 [Mesalamine] (20 µM) | 0.832 | 0.983 | 0.985 | 0.924 | 1.06 (inactive) | 1.02 (inactive) | 1.01 (inactive) | 0.957 (inactive) | 1.01 (inactive) | 0.97 (inactive) | 0.98 (inactive) | 1.04 (inactive)
CC(C)NC(=N)NC(=N)Nc1ccc(Cl)cc1 [Proguanil hydrochloride] (20 µM) | 0.986 | 0.955 | 0.964 | 0.969 | 1.06 (inactive) | 1.04 (inactive) | 1.03 (inactive) | 1.09 (inactive) | 0.997 (inactive) | 0.868 (inactive) | 0.979 (inactive) | 1.02 (inactive)
